# Experimental data published in the supplement of paper PMC10037445.
# The full ranking holds about 2,900 compounds; the median of “NF-kB SEAP reporter activity, fold change vs agonist alone” is about 0.99, and the highest 2% start at about 2.6. For the sample, the highest values were picked, then their nearest neighbours and some compounds at random.
# Experiments:
# [1] = system: RAW-Dual; assay: NF-kB SEAP reporter activity, fold change vs agonist alone; cytotoxicity flag (confluency mask): cytotoxic (confluency <70% of control); higher = enhanced NF-kB activity
# Summary of the method: (§1)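 Cytotoxic wells were those whose IncuCyte confluency was below 70% of agonist controls in both mask sets. The cells were RAW-Dual macrophages at 50,000 cells/well in DMEM on 384-well plates, dosed with 50 nL of library stock by pin tool, stimulated with a PRR agonist 1 h later, and kept at 37 °C, 5% CO2 for 20 hours. IRF and NF-κB reporter activity, as fold change over agonist-alone wells, came from supernatant read by QuantiLuc luminescence and QuantiBlue absorbance, respectively.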
# [2] = system: RAW-Dual; assay: NF-kB SEAP reporter activity, fold change vs agonist alone; higher = enhanced NF-kB activity; conditions: cytotoxicity flag (confluency mask): not cytotoxic
# Summary of the method: as §1
# [3] = system: RAW-Dual; assay: NF-kB SEAP reporter activity, fold change vs agonist alone; cytotoxicity flag (confluency mask): not cytotoxic; higher = enhanced NF-kB activity
# Summary of the method: as §1
# [4] = agonist: ODN 1826 (TLR9) 0.5 ug/mL
# [5] = agonist: Pam2CSK4 (TLR2/6) 0.1 ug/mL
# [6] = agonist: Pam3CSK4 (TLR2/1) 0.1 ug/mL
# [7] = library stock concentration (final ~1000-fold dilution): 10 mM, agonist: Imiquimod (TLR7) […]
# [8] = library stock concentration (final ~1000-fold dilution): 10 mM, agonist: MPLA (TLR4) […]
smiles,measurement,setting,value
COc1cc2nccc(Oc3ccc(NC(=O)Nc4ccc(F)cc4F)c(F)c3)c2cc1OC (library stock concentration (final ~1000-fold dilution): 10 mM),NF-kB SEAP reporter activity,[1]; agonist: LPS (TLR4) 0.1 ug/mL,0.806
same,NF-kB SEAP reporter activity,[1]; [4],0.587
same,NF-kB SEAP reporter activity,[1]; [5],0.463
same,NF-kB SEAP reporter activity,[1]; [6],0.717
CC1CNCCCN1S(=O)(=O)c1cccc2cncc(F)c12.Cl.O.O (stereo not drawn),NF-kB SEAP reporter activity,[2]; [7],1.01
same,NF-kB SEAP reporter activity,[2]; [8],1.08
CC1CNCCCN1S(=O)(=O)c1cccc2cncc(F)c12.Cl.O.O (stereo not drawn) (library stock concentration (final ~1000-fold dilution): 10 mM),NF-kB SEAP reporter activity,[3]; agonist: LPS (TLR4) 0.1 ug/mL,1.11
same,NF-kB SEAP reporter activity,[3]; [4],0.99
same,NF-kB SEAP reporter activity,[3]; [5],1.27
same,NF-kB SEAP reporter activity,[3]; [6],1.5
COC(=O)NC(C(=O)N1CCCC1c1ncc(-c2ccc(-c3ccc(-c4cnc(C5CCCN5C(=O)C(NC(=O)OC)C(C)C)[nH]4)cc3)cc2)[nH]1)C(C)C.Cl.Cl (stereo not drawn),NF-kB SEAP reporter activity,[2]; [8],1.76
COC(=O)NC(C(=O)N1CCCC1c1ncc(-c2ccc(-c3ccc(-c4cnc(C5CCCN5C(=O)C(NC(=O)OC)C(C)C)[nH]4)cc3)cc2)[nH]1)C(C)C.Cl.Cl (stereo not drawn) (library stock concentration (final ~1000-fold dilution): 10 mM),NF-kB SEAP reporter activity,[3]; agonist: LPS (TLR4) 0.1 ug/mL,1.85
same,NF-kB SEAP reporter activity,[3]; [4],0.91
same,NF-kB SEAP reporter activity,[3]; [5],1.02
same,NF-kB SEAP reporter activity,[3]; [6],0.606
CC(C)CN(CC(O)C(Cc1ccccc1)NC(=O)OC1CCOC1)S(=O)(=O)c1ccc(N)cc1 (stereo not drawn) (library stock concentration (final ~1000-fold dilution): 10 mM),NF-kB SEAP reporter activity,[3]; agonist: LPS (TLR4) 0.1 ug/mL,1.41
same,NF-kB SEAP reporter activity,[3]; [4],1.74
same,NF-kB SEAP reporter activity,[3]; [5],1.45
same,NF-kB SEAP reporter activity,[3]; [6],1.32
CC(C)CN(CC(O)C(Cc1ccccc1)NC(=O)OC1CCOC1)S(=O)(=O)c1ccc(N)cc1 (stereo not drawn),NF-kB SEAP reporter activity,[2]; [7],1.3
same,NF-kB SEAP reporter activity,[2]; [8],1.6
CC1CCOC2Cn3cc(C(=O)NCc4ccc(F)cc4F)c(=O)c(O)c3C(=O)N12 (stereo not drawn),NF-kB SEAP reporter activity,"[2]; library stock concentration (final ~1000-fold dilution): 2 mM, agonist: MPLA (TLR4) […]",0.994
same,NF-kB SEAP reporter activity,[2]; [7],1.18
same,NF-kB SEAP reporter activity,[2]; [8],0.999
CC1CCOC2Cn3cc(C(=O)NCc4ccc(F)cc4F)c(=O)c(O)c3C(=O)N12 (stereo not drawn) (library stock concentration (final ~1000-fold dilution): 10 mM),NF-kB SEAP reporter activity,[3]; agonist: LPS (TLR4) 0.1 ug/mL,0.989
same,NF-kB SEAP reporter activity,[3]; [4],0.999
same,NF-kB SEAP reporter activity,[3]; [5],1.09
same,NF-kB SEAP reporter activity,[3]; [6],0.921
CC1CCOC2Cn3cc(C(=O)NCc4ccc(F)cc4F)c(=O)c(O)c3C(=O)N12 (stereo not drawn) (library stock concentration (final ~1000-fold dilution): 2 mM),NF-kB SEAP reporter activity,[3]; agonist: LPS (TLR4) 0.1 ug/mL,1.23
same,NF-kB SEAP reporter activity,[3]; [4],0.967
same,NF-kB SEAP reporter activity,[3]; [5],0.958
same,NF-kB SEAP reporter activity,[3]; [6],0.873
CCOC(=O)C(CCc1ccccc1)NC1CCc2ccccc2N(CC(=O)O)C1=O.Cl (stereo not drawn) (library stock concentration (final ~1000-fold dilution): 10 mM),NF-kB SEAP reporter activity,[3]; agonist: LPS (TLR4) 0.1 ug/mL,0.997
same,NF-kB SEAP reporter activity,[3]; [4],0.98
same,NF-kB SEAP reporter activity,[3]; [5],1.03
same,NF-kB SEAP reporter activity,[3]; [6],0.994
CCOC(=O)C(CCc1ccccc1)NC1CCc2ccccc2N(CC(=O)O)C1=O.Cl (stereo not drawn),NF-kB SEAP reporter activity,[2]; [7],0.99
same,NF-kB SEAP reporter activity,[2]; [8],0.958
